Source: PubChem BioAssay (NCATS)
Inconclusive results are not listed. Calls of active or inactive are those of the source. Calls follow the shape of the dose curve; as a rule, active = well fitted cell-killing curve with a large enough effect; inconclusive = small, poorly fitted or top-dose-only effect, or effect the other way; inactive = no such curve, though single readings can be large or run the other way. Positions of bridges follow the written chain, without caps; N, C: chain ends. Non-standard residues stand in square brackets, D forms with d. Residues, ends and D or L forms follow the SMILES beside them. ξ: configuration not given here. *: point of attachment. Octanoyl(6-Me) = CCC(C)CCCCC(=O)*; ξThr(3R) = C[C@@H](O)C(N)C(=O)O; dDab = NCC[C@@H](N)C(=O)O; Dab = NCC[C@H](N)C(=O)O; Nva = CCC[C@H](N)C(=O)O; Cbz = O=C(OCc1ccccc1)*

experiment: Quantitative High-Throughput drug screen in 47 multiple myeloma cell lines against the NCATS MIPE library collection: OPM2_DSMZ cell viability assay (AID 1919872); conditions: OPM2 myeloma viability, CellTiter-Glo ATP luminescence, 48 h; series mostly up to 45.8 µM; viability (% of DMSO): at the top concentration; also: nearly all actives have a fitted effect of over 30% in size
Description: PI: Beverly A. Mock Ph.D.
Laboratory of Cancer Biology and Genetics,
Center for Cancer Research, National Cancer Institute,
National Institute of Health, Bethesda, Maryland
Drug resistance and disease progression are common in multiple myeloma (MM) patients, underscoring the need for new therapeutic combinations. […] We hypothesized that effective combinations would reduce MYC expression and enhance p16 activity. […] These preclinical data identify potentially useful drug combinations for evaluation in drug-resistant MM and reveal potential mechanisms of combined drug sensitivity.
Described herein is the primary MIPE qHTS used to cherrypick compounds. Validated compounds were then further tested for potential synergistic activiy.
[1] Peat TJ, Gaikwad SM, Dubois W, Gyabaah-Kessie N, Zhang S, Gorjifard S, Phyo Z, Andres M, Hughitt VK, Simpson RM, Miller MA, Girvin AT, Taylor A, Williams D, D'Antonio N, Zhang Y, Rajagopalan A, Flietner E, Wilson K, Zhang X, Shinn P, Klumpp-Thomas C, McKnight C, Itkin Z, Chen L, Kazandijian D, Zhang J, Michalowski AM, Simmons JK, Keats J, Thomas CJ, Mock BA. Drug combinations identified by high-throughput screening promote cell cycle transition and upregulate Smad pathways in myeloma. Cancer Lett. 2023 Aug 1;568:216284. doi: 10.1016/j.canlet.2023.216284. Epub 2023 Jun 24. PMID: 37356470; PMCID: PMC10408729.
SEQUENCE No. (e.g., 1, 2, 3, etc.); […] (e.g., Cells, Incubation, Reagent, etc.); VALUE and DESCRIPTION.
1; Cells; 5 uL; white, solid bottom 1536-well Greiner assay plate.
2; Compounds; 23 nL; Kalypsis pin tool (Wako USA) equipped with a 1536-well pin head to transfer to the assay plates.
3; Incubation; 48 hours; 37C incubation.
4; Reagent;5uL; CellTiter Glo (Promega).
5; Detector; 425V; Luminescence; Viewlux PerkinElmer.
NOTES (numbers refer to Sequence numbers above)
1. The cell-based screening methods employed in this study were like those previously published. Briefly, the corresponding myeloma cell lines were screened in 1,536-well plates with 500 cells, 5-uL per well for inhibition of cell viability (assessed by measuring ATP levels with CellTiterGlo).
2. NCATS MIPE 4.0 library of approved and investigational drugs were added using the Kalypsis pin tool. Wells treated with DMSO only for 100% viability and media only wells for 0% viability were used as controls.
3. The assay plates were covered and incubated for 48 hours in a 37C, 5% CO2 incubator with controlled humidity.
4. After 48 hours, CellTilter-GloTM luminescent substrate mix (Promega) reagent was added to the assay plate and plates we incubated for 5 min at room temperature.
5. Signal was measured as median relative luminescence units on a ViewLux (PerkinElmer) multiplate reader.
[1] Heske CM, Davis MI, Baumgart JT, Wilson K, Gormally MV, Chen L, Zhang X, Ceribelli M, Duveau DY, Guha R, Ferrer M, Arnaldez FI, Ji J, Tran HL, Zhang Y, Mendoza A, Helman LJ, Thomas CJ. Matrix Screen Identifies Synergistic Combination of PARP Inhibitors and Nicotinamide Phosphoribosyltransferase (NAMPT) Inhibitors in Ewing Sarcoma. Clin Cancer Res. 2017 Dec 1;23(23):7301-7311. doi: 10.1158/1078-0432.CCR-17-1121. Epub 2017 Sep 12. PMID: 28899971; PMCID: PMC6636827.
Potency is read from the fitted curve at half-maximal effect.

| Compound | Potency | viability (% of DMSO) |
| --- | --- | --- |
| CC[C@@]1([C@@H]2O[C@@H]([C@H]3O[C@@](O)(CO)[C@H](C)C[C@H]3C)C[C@H]2C)CC[C@H]([C@]2(C)CC[C@]3(C[C@H](O)[C@@H](C)[C@@H]([C@@H](C)[C@@H](OC)[C@H](C)C(=O)O)O3)O2)O1 | 0.144 µM (active) | – |
| CC(=O)O[C@]1(C(C)=O)CC[C@H]2[C@@H]3C=C(C)C4=CC(=O)CC[C@]4(C)[C@@H]3CC[C@@]21C | – | 106% (inactive) |
| O=C(Nc1nnc(-c2ccco2)o1)c1cc(-c2ccccc2)nc2ccccc12 | – | 101% (inactive) |
| COc1ccc(C=Cc2cc(OC)c(OC)c(OC)c2)cc1NC(=O)[C@H](N)CO | 0.0083 µM (active) | – |
| O=C1c2c(O)cccc2[C@@H]([C@@H]2O[C@H](CO)[C@@H](O)[C@H](O)[C@H]2O)c2cc(CO)cc(O)c21 | – | 125% (inactive) |
| Cc1noc(-c2ccc(CSCCC(=O)O)cc2)c1NC(=O)OC(C)c1ccccc1Cl (stereo not given) | – | 102% (inactive) |
| O=c1ccn([C@@H]2O[C@H](CO)[C@H](O)[C@@H]2F)c(=O)[nH]1 | – | 108% (inactive) |
| CNC(=O)Nc1ccc(-c2nc(N3CC4CCC(C3)O4)c3cnn(C4CCC5(CC4)OCCO5)c3n2)cc1 | 0.0209 µM (active) | – |
| Cc1ccc(O)c(C(CCN(C(C)C)C(C)C)c2ccccc2)c1 (stereo not given) | – | 122% (inactive) |
| CCC[C@@H](C=O)NC(=O)[C@H](CC(C)C)NC(=O)[C@H](CC(C)C)NC(=O)OCc1ccccc1 (Cbz-Leu-Leu-[Nva]-aldehyde) | 1.66 µM (active) | – |
| O=C1NCCc2[nH]c(-c3ccncc3)cc21 | 14.8 µM (active) | – |
| Oc1ccc(-c2ccc(-c3cc(Nc4cccc(CNC5CC5)c4)n[nH]3)cc2)c(O)c1 | 4.69 µM (active) | – |
| CC(=O)OCC(=O)[C@@]12N=C(C)O[C@H]1C[C@H]1[C@@H]3CCC4=CC(=O)C=C[C@]4(C)[C@@H]3[C@@H](O)C[C@@]12C | – | 104% (inactive) |
| CS[C@H]1SC[C@@H]2C(=O)N(C)[C@H](C(C)C)C(=O)OC[C@H](NC(=O)c3cnc4ccccc4n3)C(=O)N[C@H](C)C(=O)N(C)[C@@H]1C(=O)N(C)[C@H](C(C)C)C(=O)OC[C@H](NC(=O)c1cnc3ccccc3n1)C(=O)N[C@H](C)C(=O)N2C | 0.0083 µM (active) | – |
| CCNC(=O)Nc1ccc(-c2nc3c(c(N4CCOC[C@H]4C)n2)CCN(C2COC2)C3)cc1 | 1.66 µM (active) | – |
| COc1cccc2c1C(=O)c1c(O)c3c(c(O)c1C2=O)C[C@@](O)(C(=O)CO)C[C@@H]3O[C@H]1C[C@H](N)[C@@H](O)[C@H](C)O1 | 2.09 µM (active) | – |
| COC(=O)[C@@H]1CC2=CC(=O)CC[C@]2(C)[C@@]23O[C@@H]2C[C@@]2(C)[C@H](CC[C@@]24CCC(=O)O4)[C@@H]13 | – | 112% (inactive) |
| CON=C(C(=O)N[C@@H]1C(=O)N2C(C(=O)O)=C(Cn3ccc(=N)n3CCO)CS[C@H]12)c1csc(N)n1 | – | 96.9% (inactive) |
| COC1=C(OC)C(=O)C(CC=C(C)CCC=C(C)CCC=C(C)CCC=C(C)CCC=C(C)CCC=C(C)CCC=C(C)CCC=C(C)CCC=C(C)CCC=C(C)C)=C(C)C1=O | – | 115% (inactive) |
| C=CC(=O)N1CCc2ccc(-n3c(=O)ccc4cnc5ccc(-c6cnn(C)c6)cc5c43)cc21 | 2.35 µM (active) | – |

| Compound | Potency | viability (% of DMSO) |
| --- | --- | --- |
| Cc1cncc2cccc(S(=O)(=O)N3CCCN(C(=O)CN)C[C@@H]3C)c12 | – | 85.7% (inactive) |
| O=C(C=CC=Cc1ccc2c(c1)OCO2)N1CCCCC1 | – | 110% (inactive) |
| CCCCCCCCCCCCc1ccc(S(=O)(=O)Nc2nncs2)cc1 | – | 91.8% (inactive) |
| N#CC(=Cc1ccc(O)c(O)c1)C(=O)NCc1ccccc1 | – | 111% (inactive) |
| COc1ccnc2[nH]cc(C(=O)C(=O)N3CCN(C(=O)c4ccccc4)C[C@@H]3C)c12 | – | 98.2% (inactive) |
| CC(C)N(CC[C@H](c1ccccc1)c1cc(CO)ccc1O)C(C)C | – | 113% (inactive) |
| O=C1NC(=O)[C@@H](c2cn3c4c(cccc24)CCC3)[C@H]1c1c[nH]c2ccccc12 | 1.32 µM (active) | – |
| CC(C)Oc1ccc(C(=O)N[C@H](CNC(=O)CN(C)C)Cc2ccc(-c3cn4cccc([C@H](C)O)c4n3)cc2)cc1Cl | 1.48 µM (active) | – |
| COc1ccc(C[C@@H](C)[C@@H](C)Cc2ccc(OC)c(OC)c2)cc1OC | 0.469 µM (active) | – |
| C[C@H](NC(=O)Cc1cc(F)cc(F)c1)C(=O)N[C@H](C(=O)OC(C)(C)C)c1ccccc1 | – | 101% (inactive) |
| CC1(C)CC(O)CC(C)(C)N1[O] | – | 117% (inactive) |
| C=CC1=C(C(=O)O)N2C(=O)[C@@H](NC(=O)C(=NO)c3csc(N)n3)[C@H]2SC1 | – | 116% (inactive) |
| COc1cc(OC)c(NC(=O)Nc2cc(C)on2)cc1Cl | – | 124% (inactive) |
| CCc1ccc(C(=O)Nc2cc(CN3CCN(C)CC3)cc(C(F)(F)F)c2)cc1C#Cc1cnc2ccnn2c1 | 14.8 µM (active) | – |
| CC(Oc1ccc(O)cc1)(P(=O)(O)O)P(=O)(O)O | – | 104% (inactive) |
| CC(=O)N[C@@H]1[C@H](O[C@@H]2c3ccc(c(Cl)c3)Oc3cc4cc(c3O[C@H]3O[C@H](CO)[C@@H](O)[C@H](O)[C@H]3NC(=O)CCCCCCCC(C)C)Oc3ccc(cc3Cl)C[C@H]3NC(=O)[C@H](N)c5ccc(O)c(c5)Oc5cc(O)cc(c5)[C@H](NC3=O)C(=O)N[C@H]4C(=O)N[C@H]3C(=O)N[C@@H]2C(=O)N[C@@H](C(=O)O)c2cc(O)cc(O[C@H]4O[C@H](CO)[C@@H](O)[C@H](O)[C@H]4O)c2-c2cc3ccc2O)O[C@H](CO)[C@@H](O)[C@@H]1O | – | 110% (inactive) |
| Cc1ccc([N+](=O)[O-])cc1S(=O)(=O)N(C)N=Cc1cnc2ccc(Br)cn12 | 0.059 µM (active) | – |
| CCC(C)CCCCC(=O)N[C@@H](CCN)C(=O)NC(C(=O)N[C@H](CCN)C(=O)N[C@@H]1CCNC(=O)C([C@@H](C)O)NC(=O)[C@@H](CCN)NC(=O)[C@@H](CCN)NC(=O)[C@@H](CC(C)C)NC(=O)[C@H](Cc2ccccc2)NC(=O)[C@H](CCN)NC1=O)[C@@H](C)O (stereo partly drawn) ({Octanoyl(6-Me)}-[Dab][ξThr(3R)][dDab][dDab][Dab]F[dL][dDab][dDab][ξThr(3R)]; lactam 4-C) | – | 101% (inactive) |
| O=C(C=Cc1ccc(CN(CCO)CCc2c[nH]c3ccccc23)cc1)NO | 0.209 µM (active) | – |
| COc1cc([C@@H]2c3cc4c(cc3[C@@H](O[C@@H]3O[C@@H]5CO[C@@H](c6cccs6)O[C@@H]5[C@H](O)[C@@H]3O)[C@H]3COC(=O)[C@H]23)OCO4)cc(OC)c1O | 4.18 µM (active) | – |
